Only some compounds are listed: those with a hit (about 4.1% of all), similar ones and a draw of the others.
TWEAK Fn14 block – blocks TWEAK-Fn14 interaction in a reporter cell assay. inhibition, % at 10 µM. 360,000 compounds, 2% hits. TWEAK-stimulated Fn14 reporter cells, luciferase luminescence, 8 h; in the data active = inhibition above about 50%
MITF TRPM1 inh – inhibitors of MITF-driven TRPM1 promoter in melanoma cells; SK-MEL-5 TRPM1 promoter luciferase, 24 h; 330,000 compounds, 0.83% hits; inhibition, % at 12.5 µM; AID 488899;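 active = mean inhibition across replicates of 60% or more, whatever share of single replicates reaches that level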
Shn3 inh set2 – inhibitors of Schnurri-3 3'UTR reporter in osteoblasts. Clone20 osteoblast Shn3 3'UTR firefly luciferase, 24 h. inhibition, % at 12.5 µM. 360,000 compounds, 0.52% hits. AID 588674;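 active = mean inhibition of at least 75% with every replicate also reaching 75%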;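 also: 0% = median of neutral control wells and 100% = pilot-screen positive control compound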
LMP1 NFkB inh – inhibitors of Epstein-Barr LMP1-induced NF-kappaB reporter | LMP1-induced NF-kappaB luciferase reporter cells, luminescence | inhibition, % at 12.5 µM | 350,000 compounds, 0.69% hits | AID 504558; in the data active = inhibition above about 41%;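 also: 0% = neutral control wells and 100% = reference inhibitor control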
Peg3 promoter – Peg3 promoter activity inhibition; HeLa PEG-Prom luciferase reporter, luminescence, overnight; inhibition, % at 20 µM; 360,000 compounds, 1.7% hits;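 active = inhibition of at least 50% at 20 µM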
TROY NFkB inh – inhibitors of TROY-dependent NF-kB signaling | Q293 LMP1-TROYcd NF-kB luciferase reporter, 4 h | inhibition, % at 10 µM | 360,000 compounds, 0.98% hits | AID 1347056;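 active = compounds whose plate-normalised and pattern-corrected inhibition of the luciferase reporter signal at the single screening dose is 50% or more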
* marks the source's active call; other numbers are inactive results; . = no result shown.

SMILES	TWEAK Fn14 block	MITF TRPM1 inh	Shn3 inh set2	LMP1 NFkB inh	Peg3 promoter	TROY NFkB inh
COc1ccc(C(CCN2CCCC2)c2c(OC)cc(OC)c3c(-c4ccccc4)cc(=O)oc23)cc1 (centres undefined)	-5	67*	-2	-27	8	-4
Cc1ccccc1NC(=O)NCC1CCN(c2ccc(S(=O)(=O)N3CCOCC3)cc2)CC1	0	18	22	0	0	14
C(=N\Nc1nc2ccccc2[nH]1)/c1ccccc1	11	-76	-91	-26	-346	-4
COc1cccc(C(=O)Nc2ccc(NC(=O)C(C)(C)C)cn2)c1	75*	-2	-21	37	-14	65*
COc1cc(-c2cnc3c(NC=O)cc(-c4cccc(NC(C)=O)c4)cn23)cc(OC)c1OC	60*	.	21	.	64*	25
Cc1ccc(S(=O)(=O)N2CCOc3ccccc32)c(C)c1NS(C)(=O)=O	95*	-14	17	-3	10	3
CC(C)c1ccc2oc(-c3ccc(N)cc3)nc2c1	81*	3	39	16	-103	38
CC(C)(C)[C@@H]1COC(=O)[C@@H](NC(=O)OCC2c3ccccc3-c3ccccc32)C/C=C\C[C@@H](CC(=O)NCCO)C(=O)N1	-18	8	86*	-6	4	-14
Cc1ccc(S(=O)(=O)NCCC(=O)OCC(=O)N2CCCC2=O)cc1C	-6	-9	4	0	0	-9
CCOC(=O)C1(Cc2cccc(F)c2)CCN(C(=O)c2cnccn2)CC1	-4	-21	1	1	6	1
Cc1onc(-c2ccccc2Cl)c1C(=O)N1CCC(Cc2ccccc2)CC1	11	14	89*	19	21	1
O=[N+]([O-])c1cccc(COc2ccccc2CN2CCCCC2)c1	8	-12	15	-4	-21	-18
N=c1c2c(ncn1CCN1CCOCC1)Oc1cc(O)ccc1C2c1ccccc1 (centres undefined)	2	-2	-24	1	1	10
O=C(/C=C/[C@H]1O[C@@H](n2cnc3c(NC(=O)c4ccccc4)ncnc32)[C@H](O)[C@@H]1O)NCCCc1ccccc1	2	.	-4	.	3	-2
COc1ccc(-c2cc(=O)oc3cc(O)ccc23)cc1	64*	-6	15	19	5	26
COc1cccc(NC(=O)C2(C)CCCN2C(=O)C(C)C)c1 (centres undefined)	9	.	-7	.	-1	-6
CCOC(=O)C1CCN(S(=O)(=O)c2cccc3nonc23)CC1	0	-2	4	-2	0	5
O=C(N/N=C/c1c(F)cccc1Cl)C1CC1	45	-6	-39	2	-3	-22
Cc1csc(N2CCCC2c2nc3cc(Cl)c(N4CCCCC4)cc3n2CCCO)n1 (centres undefined)	-1	4	-10	-1	-2	-1
COc1ccc(C(=O)N(C)Cc2ccc(C)o2)cc1OC1CCN(C(C)C)CC1	6	4	15	-5	24	16
CCn1c(=O)cc(SCC(=O)NCc2ccc(C)cc2)c2ccccc21	14	3	-9	-17	2	14
Cn1cc(C(=O)CCl)c2ccccc21	32	83*	14	-2	50*	0
COc1ccc(S(=O)(=O)NCCC(C)C)cc1C	-3	-9	-6	-1	12	-1
COc1cc(C(=O)NC(C)c2cccc3ccccc23)cc(OC)c1OC (centres undefined)	17	15	17	10	23	-2
CN(CCCN1CCCCC1)C(=O)c1cc(COc2ccc(F)cc2F)on1	-6	-10	0	6	-15	-6
CC(C)NC(=O)/C(C#N)=C/c1ccc(N(C)C)o1	-10	-36	-14	13	-54	-15
CCS(=O)(=O)c1ncc(Cl)c(C(=O)Nc2ccc(S(=O)(=O)N3CCCC(C)C3)cc2)n1 (centres undefined)	96*	104*	98*	21	105*	85*
C#CCOCCOCCOCCNc1nc(N2CCN(C(=O)CCCCCCCCCCNC(=O)Cn3cc(CCCCCN)nn3)CC2)nc(N2CCN(C(=O)CCCCCCCCCCNC(=O)[C@@H](CCC(=O)O)n3cc(CCCCCN)nn3)CC2)n1	-16	-6	7	2	-42	-5
CC(C)(C)OC(=O)NCCCC[C@H](NC(=O)c1[nH]cnc1C(=O)Nc1ccccc1)C(=O)OC(C)(C)C	17	3	-2	-10	53*	7
CCOC(=O)C(CC)/C(C)=N\NC(=O)c1ccccc1O (centres undefined)	2	15	-9	-10	54*	-51

Source: PubChem BioAssay (several laboratories)
